Source: PubChem BioAssay
An excerpt weighted towards active compounds, which were near 3.3% of everything screened.
Luc counter: counter-screen: inhibitors of Kinase-Glo firefly luciferase; Q27757; Kinase-Glo luciferase, ATP luminescence, 8 min; 200,000 tested, 0.28% active; Potency, µM (top dose mostly 38.3 µM), for inactives: top-dose activity change, negative = inhibition, hits mostly inhibitors; further: nearly all actives have a fitted effect of over 60% in size
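Luminescence was the read-out, taken after 8-minute incubation at ambient temperature. Luciferase turned over luciferin with 10 uM ATP in imidazole pH 7.2 buffer containing KCl, MgCl2, Tween 20 and BSA.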
Tau fluor cs: counter-screen for tau fibril formation inhibitors | tau K18 P301L Alexa594 fluorescence, heparin fibrillization | Potency, µM (doses to about 57.7 µM), for the others: top-dose activity change, negative = decrease | 280,000 tested, 0.93% active; further: nearly all actives have a fitted effect of over 55% in size
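Human K18 P301L tau (15 uM unlabeled plus 0.24 uM Alexa 594-labeled, final) in 100 mM sodium acetate pH 7 was mixed with compound and 20 uM heparin and incubated 6 hr at 37 C.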
Tau fibril FP: blocks human tau fibril formation measured by polarization. P10636. K18 P301L tau heparin fibrillization, Alexa594 FP, 6 h. Potency, µM (titrated, usually from 57.7 µM), without a hit: top-dose activity, negative = inhibition, most hits filed as inhibitors. 280,000 tested, 0.39% active; further: nearly all actives have a fitted effect of over 55% in size
Target sequence (P10636 561-689 P618L limits assumed): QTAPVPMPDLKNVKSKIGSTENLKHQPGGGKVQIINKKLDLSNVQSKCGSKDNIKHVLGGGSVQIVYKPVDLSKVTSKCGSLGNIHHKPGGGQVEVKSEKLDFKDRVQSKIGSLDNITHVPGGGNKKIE
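Heparin (20 uM) drove fibril formation of recombinant tau K18 P301L, 15 uM unlabeled with 0.24 uM Alexa 594 label, for 6 hr at 37 C in 100 mM sodium acetate pH 7. Fluorescence polarization (555/632 nm) read 1 hr after 30 uM ThT.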
Tau fibril ThT: inhibitors of human tau fibril formation, thioflavin T binding. P10636. recombinant tau K18 P301L (four-repeat tau fragment), heparin-induced fibrillization, ThT fluorescence. Potency, µM (top dose mostly 57.4 µM), without a hit: top-dose activity, negative = inhibition, most hits filed as inhibitors. 270,000 tested, 2.1% active; further: nearly all actives have a fitted effect of over 55% in size
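Tau K18 P301L fragment (15 uM unlabeled plus 0.24 uM Alexa 594-labeled) in 100 mM sodium acetate pH 7 with compound, fibrillization induced by 20 uM heparin for 6 hr at 37 C. Thioflavin T (30 uM) added, fluorescence read after 1 hr (ex 450, em 510 nm).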
NPSR antagonist: antagonists of human neuropeptide S receptor cAMP signaling; AID 1461; 220,000 tested, 1% active; Q6W5P4; Potency, µM (doses to about 38.3 µM), without a hit: at the highest dose activity change, negative = inhibition, most hits filed as inhibitors; CHO-NPSR cells, cAMP TR-FRET, antagonist mode; further: nearly all actives have a fitted effect of over 50% in size
Target sequence (Q6W5P4 whole entry, looked up): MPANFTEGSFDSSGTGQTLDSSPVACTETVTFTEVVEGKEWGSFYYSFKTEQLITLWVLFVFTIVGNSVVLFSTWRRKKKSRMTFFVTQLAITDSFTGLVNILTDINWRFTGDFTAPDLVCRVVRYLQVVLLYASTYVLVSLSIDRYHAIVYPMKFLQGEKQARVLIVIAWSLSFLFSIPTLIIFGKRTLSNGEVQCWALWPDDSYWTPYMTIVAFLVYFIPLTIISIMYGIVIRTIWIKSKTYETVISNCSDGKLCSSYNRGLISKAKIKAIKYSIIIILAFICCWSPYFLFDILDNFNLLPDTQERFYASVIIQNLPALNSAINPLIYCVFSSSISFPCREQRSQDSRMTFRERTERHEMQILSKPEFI
Numbers without * were called inactive; ? = inconclusive; . = not tested or not shown; [ ] = dose if it differs, or a comment. The call rests on the fitted dose curve; in most records, active means well fitted curve in the direction sought with a large enough effect; inconclusive means small, poorly fitted or top-dose-only effect, or another doubt; inactive means no such curve, though single readings can be large; an effect the other way counts as inactive or inconclusive. On the % scale 0 is the no-effect control and ±100 the full control effect; potency means the concentration at half of the fitted maximal effect.

SMILES	Luc counter	Tau fluor cs	Tau fibril FP	Tau fibril ThT	NPSR antagonist
COc1ccccc1Cn1c(CNS(=O)(=O)c2ccc3c(c2)CCCC3)nc2cccnc21	.	-8%	5%	-6%	.
COc1ccc(NC(=S)N(CCc2c(C)[nH]c3ccc(C)cc23)Cc2cccs2)cc1	4%	3%	3%	15%	-31%
CCOc1ccc(C2NC(=O)C(C#N)=C(S)N2c2cccc(C)c2)cc1OC (stereo not drawn)	1%	-25%	?	32µM*	-7%
CCOC(=O)c1cnc(-n2nc(C)cc2C)nc1Nc1ccc(C)cc1	2%	-2%	8%	-4%	1.3µM*
Cc1ccc(S(=O)(=O)NCC(c2ccco2)N2CCN(c3ccccc3F)CC2)cc1 (stereo not drawn)	.	-15%	-1%	-6%	.
COc1ccc(-n2ncc3c2ncn2nc(-c4ccc(OC)c(OC)c4)nc32)cc1	.	1%	-1%	?	.
COc1ccc(/C(C)=N/NC(=O)Cn2nc([N+](=O)[O-])cc2C)cc1	.	-18%	-17%	-7%	-3%
CN(C)c1ccc(/C=N/NC(=O)c2cnc3ccccc3c2)cc1	.	-22%	-2%	0.63µM*	-3%
O=C(O/N=C\c1ccc(N2CCOCC2)c([N+](=O)[O-])c1)c1ccccc1Cl	-8%	?	12%	13µM*	-17%[46.1 µM]
c1ccc(Nc2nc(-c3ccccn3)cs2)cc1	-3%	?	5%	?	?
Nc1c(C(=O)N/N=C/c2ccc(Cl)cc2)cnn1-c1ccccc1	.	-2%	-2%	0%	9%
N#CCCN1CCN(C2=NC(=O)C(=C3CCCCC3)S2)CC1	-9%	3%	2%	-7%	20µM*
CCOC(=O)c1c(-c2ccc(C)cc2)csc1NC(=O)c1cc(=O)c2ccc(C)cc2o1	.	-20%	-3%	-11%	.
COc1ccc([C@H]2[C@H](C(=O)OC(C)(C)C)N3N=Cc4ccccc4C3C23C(=O)c2ccccc2C3=O)c(OC)c1 (stereo partly drawn)	3%	-20%	7%	?	-21%
O=C(/C=C/c1cn(CC(O)CN2CCOCC2)c2ccccc12)c1cccs1 (stereo not drawn)	.	?	6%	14µM*	12%
Clc1cccc(-c2nc(-c3ccccn3)no2)c1	?	-14%	-11%	?	1%[46.1 µM]
COc1ccc2[nH]cc(CCNC(=O)Nc3cccc(F)c3)c2c1	.	25µM*[quencher]	?	?	.
Cc1ncc(N=Nc2ccccc2Cl)c(-c2ccccc2)n1	1%	?	14%	?	-27%[46.1 µM]
COc1ccc(Nc2nc3ccccc3s2)cc1	-8%	14%	4%	13%	6%
O=C(c1cc(C(F)(F)F)cc(C(F)(F)F)c1)N1CCC[C@@]2(CCN(Cc3ccccc3)C2)C1	-2%	.	.	.	.
CCOc1ccc(Nc2nc(N)c(C(=O)c3ccccc3Cl)s2)cc1	.	16µM*[quencher]	3%	?	.
O=S1(=O)N=C(Nc2ccc(N3CCOCC3)cc2)c2ccccc21	0%	-9%	?	?	-8%[46.1 µM]
CCOc1ccc2cc(C#N)c(SCC(=O)NC(C)CC)nc2c1 (stereo not drawn)	-1%	3%	-3%	4%	6.3µM*
Cc1ccc(NC(=O)Cn2cc(S(=O)(=O)N3CCN(c4ccccc4F)CC3)c3ccccc3c2=O)cc1F	.	-29%	14µM*	-4%	.
O=C(O)CC/C(=C\c1ccc(Cl)c([N+](=O)[O-])c1)c1nc2ccccc2s1	-4%	10%	9%	12%	-30%
SMILES	Luc counter	Tau fluor cs	Tau fibril FP	Tau fibril ThT	NPSR antagonist
COc1ccccc1N1CCN(Cc2ccc(O)c3ncccc23)CC1	-4%	-24%	1%	?	4µM*
O=C(Nc1ccc(N2CCOCC2)cc1)C1CC(=O)N(c2ccccc2)C1 (stereo not drawn)	-4%	7%	6%[2.34 µM]	4.5µM*	7%
COc1ccc(-n2c(=O)c3c4c(sc3n(Cc3ccc(F)cc3)c2=O)CN(C(C)=O)CC4)c(OC)c1	.	?	-11%	?	.
Cc1ccc(NC2=C/C(=N/S(=O)(=O)c3cccs3)c3ccccc3C2=O)cc1	-27%	8.9µM*[quencher]	-1%	?	10µM*
COc1ccc(NC(=S)N(CCc2c(C)[nH]c3ccc(C)cc23)Cc2ccco2)cc1	2%	14µM*[quencher]	?	?	-26%
COC(=O)c1ccc(OCC2c3cc(OC)c(OC)cc3CCN2C(=O)Cc2ccccc2)cc1 (stereo not drawn)	.	-10%	3%	-8%	.
COC(=O)c1ccc(CN2[C@@H]3C[C@@H](O)CC[C@@H]3C[C@H]2C(=O)OC)cc1	1%	-5%	1%	-1%	.
COc1ccc(OC)c(NC(=O)Cn2nc3c(cc2=O)CCCC3)c1	.	-1%	11%	1%	.
Cn1cc(Cl)c(C(=O)NC(=S)Nc2sc3c(c2C#N)CCCCC3)n1	5%	-14%	1%	?	7%
CCOc1ccc2cc(C#N)c(SCC(=O)N3CCC(C)CC3)nc2c1	0%	-18%	?	-12%	?
Cc1c(C(=O)O)cccc1-c1ccc(/C=N/Nc2ccc(Br)cc2)o1	-6%	?	-12%	11µM*	-26%
C=CCN1c2ccccc2[C@]23C[C@@H](C(=O)OC)N(S(=O)(=O)CCCC)C2=NC(C(=O)OC)=C(C(=O)OC)[C@H]13	-1%[7.66 µM]	-11%[11.6 µM]	5%[11.6 µM]	-4%[11.5 µM]	.
CN1C(=O)CSc2ccc(NC(=O)NCCC3=CCCCC3)cc21	2%	14µM*[quencher]	?	-27%	-8%[46.1 µM]
O=S(=O)(NCCc1nnc2ccc(SCc3ccccc3Cl)nn12)c1ccccc1	.	-12%	0%	-11%	.
Cc1ccc(S(=O)(=O)/N=C2\C(=O)c3ccccc3C([O-])=C2n2cc[n+](CCC(C)C)c2)cc1	-5%	-24%	-10%	?	8%[46.1 µM]
Cc1ccc(C2=NN=C(NC(=O)CSc3nnc4c5ccccc5n(C)c4n3)SC2)cc1	1%	-22%	?	2.8µM*	6%
CCCCC(=O)Nc1nc(C)c(-c2csc(Nc3cc(Cl)ccc3OC)n2)s1	-4%	?	-4%	?	-22%[46.1 µM]
Cc1ccc(CSc2ncc(Cl)c(C(=O)Oc3ccccc3F)n2)cc1	.	-24%	-12%	16µM*	.
COC(=O)c1c(-c2cccs2)csc1NC(=O)COc1ccccc1	.	?	?	20µM*	.
O=C(COc1ccccc1)NNc1c2ccccc2nc2ccccc12	1%	3%	-1%	5%	10µM*
CN(C)c1cc(N/N=C/c2ccc(Cl)cc2)nc(N(C)C)n1	0%	?	-19%	14µM*	-43%
COc1ccc2c(c1)-c1nc(/N=C/c3c(O)ccc4ccccc34)sc1CC2	-3%	?	?	22µM*	16%
COc1ccc(NC(=O)Cn2c(=O)n(CCc3ccccc3)c(=O)c3c4c(sc32)CCCC4)cc1	.	-20%	?	14%	.
COc1ccc(Nc2nc(NN)nc(C)c2[N+](=O)[O-])cc1	0%	?	-7%	14µM*	-13%
O=C(N/N=C/c1ccc(OCc2ccc(F)cc2)cc1)c1ccccc1	3%	-6%	-4%	-15%	-5%
COc1ccc(-n2cc(-c3ccc4c(c3)OCO4)n(CC(=O)Nc3cccc(C)c3C)c2=O)c(OC)c1	.	-24%	9%	?	.
CC(=O)c1ccc(NC(=O)CN2C(=O)CCc3cc(S(=O)(=O)N4CCC(C)CC4)ccc32)cc1	.	?	-7%	2%	.
O=C(c1ccccc1)N1CCN(c2ccc([N+](=O)[O-])c(NCc3cccnc3)c2)CC1	4%	-8%	4%	16µM*	?
